Source: PubChem BioAssay (NCATS)
Inconclusive results are not listed. Where a call stands in place of a potency, no number is given. The source made the active and inactive calls. Calls come from the whole dose curve; as a rule, active = well fitted inhibition curve with a large enough effect; inconclusive = small, poorly fitted or top-dose-only effect; inactive = flat fitted curve, though single readings scatter.

Experiments:
Assay in all cases: qHTS profiling for inhibitors of Plasmodium falciparum proliferation (AID 504749); note: nearly all actives have a fitted effect of over 60% in size
Conditions in all cases: P. falciparum in erythrocytes, SYBR Green DNA, 72 h; series mostly up to 28.7 µM
[1] = test system: CP191
Outline: (§1)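 Each compound contacts P. falciparum-infected red blood cells for 72 h at 37 C; lysis buffer (Tris, EDTA, saponin, Triton X, SYBR Green I) is added and fluorescence measured next morning; values normalized to controls.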

[2] = test system: CP192
Outline: as §1

[3] = test system: CP194
Outline: as §1

[4] = test system: CP201
Outline: as §1

[5] = test system: CP203
Outline: as §1

[6] = test system: CP211
Outline: as §1

[7] = test system: CP215
Outline: as §1

[8] = test system: CP217
Outline: as §1

[9] = test system: CP237
Outline: as §1

[10] = test system: CP238
Outline: as §1

[11] = test system: CP247
Outline: as §1

[12] = test system: CP250
Outline: as §1

[13] = test system: CP252
Outline: as §1

[14] = test system: CP256
Outline: as §1

[15] = test system: CP260
Outline: as §1

[16] = test system: CP262
Outline: as §1

[17] = test system: CP265
Outline: as §1

[18] = test system: CP266
Outline: as §1

[19] = test system: CP268
Outline: as §1

[20] = test system: CP269
Outline: as §1
Potency is the fitted concentration of half-maximal effect.

| Structure (SMILES) | Potency [1] | Potency [2] | Potency [3] | Potency [4] | Potency [5] | Potency [6] | Potency [7] | Potency [8] | Potency [9] | Potency [10] | Potency [11] | Potency [12] | Potency [13] | Potency [14] | Potency [15] | Potency [16] | Potency [17] | Potency [18] | Potency [19] | Potency [20] |
| --- | --- | --- | --- | --- | --- | --- | --- | --- | --- | --- | --- | --- | --- | --- | --- | --- | --- | --- | --- | --- |
| CCCCCCCCCCCCCCCC(=O)O | inactive | inactive | inactive | inactive | inactive | inactive | inactive | inactive | inactive | inactive | inactive | inactive | inactive | inactive | inactive | inactive | inactive | inactive | inactive | inactive |
| CCCCN=C(N)N=C(N)N | inactive | inactive | inactive | inactive | inactive | inactive | inactive | inactive | inactive | inactive | inactive | inactive | inactive | inactive | inactive | inactive | inactive | inactive | inactive | inactive |
| CCCCNC(=O)NS(=O)(=O)c1ccc(N)cc1 | inactive | inactive | inactive | inactive | inactive | inactive | inactive | inactive | inactive | inactive | inactive | inactive | inactive | inactive | inactive | inactive | inactive | inactive | inactive | inactive |
| O=C(O)CCC(=O)Nc1ccc(S(=O)(=O)Nc2nccs2)cc1 | inactive | inactive | inactive | inactive | inactive | inactive | inactive | inactive | inactive | inactive | inactive | inactive | inactive | inactive | inactive | inactive | inactive | inactive | inactive | inactive |
| NS(=O)(=O)c1ccc(Cl)c(S(N)(=O)=O)c1 | inactive | inactive | inactive | inactive | inactive | inactive | inactive | inactive | inactive | inactive | inactive | inactive | inactive | inactive | inactive | inactive | inactive | inactive | inactive | inactive |
| O=c1[nH]c(=O)n([C@H]2C[C@H](O)[C@@H](CO)O2)cc1F | inactive | inactive | inactive | inactive | inactive | inactive | inactive | inactive | inactive | inactive | inactive | inactive | inactive | inactive | inactive | inactive | inactive | inactive | inactive | inactive |
| O=S(=O)(O)c1ccc(O)cc1 | inactive | inactive | inactive | inactive | inactive | inactive | inactive | inactive | inactive | inactive | inactive | inactive | inactive | inactive | inactive | inactive | inactive | inactive | inactive | inactive |
| Cn1c(=O)c2[nH]c(Br)nc2n(C)c1=O | inactive | inactive | inactive | inactive | inactive | inactive | inactive | inactive | inactive | inactive | inactive | inactive | inactive | inactive | inactive | inactive | inactive | inactive | inactive | inactive |
| CCOc1ccccc1OCCN[C@H](C)Cc1ccc(OC)c(S(N)(=O)=O)c1 | inactive | inactive | inactive | inactive | inactive | inactive | inactive | inactive | inactive | inactive | inactive | inactive | inactive | inactive | inactive | inactive | inactive | inactive | inactive | inactive |
| COc1ccc(-c2cc(C(F)F)nn2-c2ccc(S(N)(=O)=O)cc2)cc1F | inactive | inactive | inactive | inactive | inactive | inactive | inactive | inactive | inactive | inactive | inactive | inactive | inactive | inactive | inactive | inactive | inactive | inactive | inactive | inactive |
| CCCCC(CC)COC(=O)c1ccc(N(C)C)cc1 (stereo not given) | inactive | inactive | inactive | inactive | inactive | inactive | inactive | inactive | inactive | inactive | inactive | inactive | inactive | inactive | inactive | inactive | inactive | inactive | inactive | inactive |
| Cc1ccccc1OCC(O)CO (stereo not given) | inactive | inactive | inactive | inactive | inactive | inactive | inactive | inactive | inactive | inactive | inactive | inactive | inactive | inactive | inactive | inactive | inactive | inactive | inactive | inactive |
| CC(=O)Oc1ccc(C)cc1 | inactive | inactive | inactive | inactive | inactive | inactive | inactive | inactive | inactive | inactive | inactive | inactive | inactive | inactive | inactive | inactive | inactive | inactive | inactive | inactive |
| C=CCN1CCc2nc(N)sc2CC1 | inactive | inactive | inactive | inactive | inactive | inactive | inactive | inactive | inactive | inactive | inactive | inactive | inactive | inactive | inactive | inactive | inactive | inactive | inactive | inactive |
| CCCCCCCCNC(C)C(O)c1ccc(SC(C)C)cc1 (stereo not given) | 794 nM (active) | 2130 nM (active) | 1900 nM (active) | 3790 nM (active) | 1690 nM (active) | 3380 nM (active) | 1690 nM (active) | 708 nM (active) | 794 nM (active) | 794 nM (active) | 891 nM (active) | 891 nM (active) | 794 nM (active) | 1000 nM (active) | 355 nM (active) | 2130 nM (active) | 1120 nM (active) | 1690 nM (active) | 1510 nM (active) | 1510 nM (active) |
| COP(=O)(OC)OC(c1ccc(Cl)cc1)P(=O)(OC)OC (stereo not given) | inactive | inactive | inactive | inactive | inactive | inactive | inactive | inactive | inactive | inactive | inactive | inactive | inactive | inactive | inactive | inactive | inactive | inactive | inactive | inactive |
| NC(=O)c1ccccc1O | inactive | inactive | inactive | inactive | inactive | inactive | inactive | inactive | inactive | inactive | inactive | inactive | inactive | inactive | inactive | inactive | inactive | inactive | inactive | inactive |
| CCOc1ccccc1C(N)=O | inactive | inactive | inactive | inactive | inactive | inactive | inactive | inactive | inactive | inactive | inactive | inactive | inactive | inactive | inactive | inactive | inactive | inactive | inactive | inactive |
| O=C(O)Cc1csc(-c2ccc(Cl)cc2)n1 | inactive | inactive | inactive | inactive | inactive | inactive | inactive | inactive | inactive | inactive | inactive | inactive | inactive | inactive | inactive | inactive | inactive | inactive | inactive | inactive |
| FC(F)(F)C(F)(F)C(F)(F)C(F)(F)C(F)(F)C(F)(F)C(F)(F)C(F)(F)Br | inactive | inactive | inactive | inactive | inactive | inactive | inactive | inactive | inactive | inactive | inactive | inactive | inactive | inactive | inactive | inactive | inactive | inactive | inactive | inactive |
| CCCCCCCCCCCCCCCCO | inactive | inactive | inactive | inactive | inactive | inactive | inactive | inactive | inactive | inactive | inactive | inactive | inactive | inactive | inactive | inactive | inactive | inactive | inactive | inactive |
| CC(C)Cn1cnc2c1c(=O)n(C)c(=O)n2C | inactive | inactive | inactive | inactive | inactive | inactive | inactive | inactive | inactive | inactive | inactive | inactive | inactive | inactive | inactive | inactive | inactive | inactive | inactive | inactive |
| CCc1oc2ccccc2c1C(=O)c1cc(I)c(O)c(I)c1 | inactive | inactive | inactive | inactive | inactive | inactive | inactive | inactive | inactive | inactive | inactive | inactive | inactive | inactive | inactive | inactive | inactive | inactive | inactive | inactive |
| CC(=O)N[C@@H](CCC(=O)O)C(=O)O | inactive | inactive | inactive | inactive | inactive | inactive | inactive | inactive | inactive | inactive | inactive | inactive | inactive | inactive | inactive | inactive | inactive | inactive | inactive | inactive |
| CCCN(CCC)S(=O)(=O)c1ccc(C(=O)O)cc1 | inactive | inactive | inactive | inactive | inactive | inactive | inactive | inactive | inactive | inactive | inactive | inactive | inactive | inactive | inactive | inactive | inactive | inactive | inactive | inactive |
| CCN(CC)CCNC(=O)COc1ccc(OC)cc1 | inactive | inactive | inactive | inactive | inactive | inactive | inactive | inactive | inactive | inactive | inactive | inactive | inactive | inactive | inactive | inactive | inactive | inactive | inactive | inactive |
| CC(C)CCCC(C)N (stereo not given) | inactive | inactive | inactive | inactive | inactive | inactive | inactive | inactive | inactive | inactive | inactive | inactive | inactive | inactive | inactive | inactive | inactive | inactive | inactive | inactive |
| CCCCCCCC/C=C\CCCCCCCCN | inactive | inactive | inactive | inactive | inactive | inactive | inactive | inactive | inactive | inactive | inactive | inactive | inactive | inactive | inactive | inactive | inactive | inactive | inactive | inactive |
